# High-throughput results deposited in PubChem BioAssay by National Center for Advancing Translational Sciences (NCATS).
# Hits are enriched below; roughly 20% of the tested compounds scored in any of these assays.
# Pf growth 48h: P. falciparum growth inhibition at 48 hours (one generation); P. falciparum luciferase growth in erythrocytes, 48 h; 5.9% of 310,000 active; Potency, µM (top dose mostly 28.7 µM), for inactives: at the highest dose activity change, negative = inhibition, hits mostly inhibitors; also: potency is read from the fitted curve at half-maximal effect; % is scaled to controls: 0 for no effect and ±100 for the full control effect
#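 Cell-based growth assay: transgenic P. falciparum expressing firefly luciferase, cultured in red cells within RPMI 1640 containing 0.5% w/v Albumax, 24 mM bicarbonate and gentamycin. A drop in luciferase activity indicates inhibition.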
# Cycloheximide cs: counter-screen for Shiga toxin inhibitors: cycloheximide protein synthesis inhibition; 12% of 300,000 active; max response, %; cell reporter, cycloheximide protein synthesis inhibition counterscreen; in the data active = max response mostly above about 13%, no sharp cut-off; inactive = mostly below about 14%; also: read at 38.3 µM for the half of the compounds with a filed dose; 0% is about no effect
# Shiga inhibitor: blocks Shiga toxin action in Vero cells. inhibition, % at 38.7 µM. Vero cells, Shiga toxin protein synthesis inhibition reporter. 9.2% of 290,000 active; in the data active = inhibition mostly above about 28%, no sharp cut-off; inactive = mostly below about 43%; also: 0% is about no effect
# Pf growth 96h: P. falciparum growth inhibition at 96 hours; P. falciparum luciferase reporter growth, 96 h; Potency, µM (series often up to 28.7 µM), without a hit: at the highest dose activity change, negative = inhibition, usual class: inhibitors; 6.9% of 320,000 active; AID 504834; also: potency is read from the fitted curve at half-maximal effect; % is scaled to controls: 0 for no effect and ±100 for the full control effect
#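 P. falciparum expressing integrated firefly luciferase grown in erythrocytes (2% hematocrit, 0.05% parasitemia final) with compounds for 96 hours at 37 C, 5% CO2. Growth inhibition read as loss of luminescence after adding luciferase detection reagent.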
# HCMV antiviral: blocks human cytomegalovirus replication; HFF cells, HCMV-luciferase reporter, 72 h; stronger effect = lower value; activity change, negative = inhibition, % at 57.5 µM; 4.5% of 410,000 active; AID 1259415; in the data active = activity change below about -60%; inconclusive = no clear call, values can overlap the other calls; inactive = above about -39%; also: % is scaled to controls: 0 for no effect and ±100 for the full control effect
#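 Two-dose cell screen: HFF monolayers treated with compounds and infected with luciferase-expressing HCMV at 1 PFU/cell, 72 h at 37C, then lysed for luciferase measurement.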
# An asterisk follows results filed as active; ? = inconclusive; . = no result shown; [ ] = remark or other dose. Unless noted, calls follow the shape of the dose curve; as a rule, active = well fitted inhibition curve with a large enough effect; inconclusive = small, poorly fitted or top-dose-only effect, or another doubt; inactive = no such curve, though single readings can be large or run the other way.
SMILES,Pf growth 48h,Cycloheximide cs,Shiga inhibitor,Pf growth 96h,HCMV antiviral
COc1cccc(NC(=O)CSc2nnc3scc(-c4ccc(Cl)cc4)n23)c1,.,.,.,.,-34
c1ccc2c(c1)-c1cccc3c1c-2cc1ccccc13,78%,.,.,-5%,.
CN(C)[C@@H]1C(=O)C(C(=O)NCN2CCCC2)=C(O)[C@@]2(O)C(=O)C3=C(O)c4c(O)cccc4[C@@](C)(O)C3CC12 (some centres undefined),-4%,-2,-6,-6%,.
O=[N+]([O-])c1ccccc1OCCNCc1ccccc1,99%,16*,.,14%,33
CCC(C)NC(=O)/C=C/c1cccs1 (centres undefined),2%,13,10,24%,8
O=C(Nc1cccc(OCC(=O)N2CCOCC2)c1)c1cccc([N+](=O)[O-])c1,15%,-3,-9,7.4µM*,35
O=C(Cc1cccc(NC(=O)C2CCN(C(=O)C3CCCCC3)CC2)c1)Nc1cccc(C(=O)N2CCCC2)c1,13µM*,.,.,10µM*,-3
COc1cccc(CN2CC(C(=O)NCCOc3ccccc3)CCC2=O)c1 (centres undefined),-7%,19*,17,?,-15
Cc1ccc(C)c(N2CCN(C3CCCC(C)C3)CC2)c1 (centres undefined),?,-1,-8,?,-35
Fc1ccc(-n2nnc(-c3cccnc3)n2)cc1,113%,42*,70*,98%,49
Cc1nc([N+](=O)[O-])cn1CC(O)c1ccc(F)cc1 (centres undefined),4%,1,-10,6%,?
CCn1cc(Cl)c(C(=O)Nc2ccc3c(c2)OCCO3)n1,246%,44*,168*,14%,56
O=c1cc(-c2ccccc2)cc(-c2ccccc2)n1CCO,-21%,.,.,-22%,2
CCOc1ccc2[nH]c(=O)c(CN(Cc3ccco3)C(CC)c3nnnn3Cc3ccccc3)cc2c1 (centres undefined),5.9µM*,1,24,?,?
COCCn1c(-c2ccc(Br)cc2)nc2oc3cc(OC)ccc3c(=O)c2c1=O,8.3µM*,-4,-4,?,-20
Oc1cccc(C=NCc2ccccc2)c1O,-21%,-1,-6,?,23
O=C(CCCN1C(=O)/C(=C\c2cccc(Br)c2)SC1=S)Nc1cccnc1,?,-3,-10,8%,-99*
Cc1cc2cc3c(cc2nc1SCc1ccccn1)OCCO3,-2%,-1,-6,?,-26
COCCn1c(SCC(=O)Nc2ccc(S(N)(=O)=O)cc2)nc2ccccc21,12%,-2,-17,.,15
O=C(NN=Cc1c(F)c(F)c(F)c(F)c1F)c1ccc(NS(=O)(=O)c2cccs2)cc1,.,.,.,.,10
Cc1ccc(CNCC(O)(c2ccccc2)c2ccccc2)cc1,?,15*,23,?,52
CCn1cc(C(=O)NCc2ccccc2Cl)c(=O)c2cc(S(=O)(=O)N3CCCCC3)ccc21,.,.,.,.,19
CCn1ccnc1CN1CCCC(C(=O)c2ccc3cc(OC)ccc3c2)C1 (centres undefined),2.9µM*,2,13,?,-9
Cc1nn(Cc2ccccc2)c2c1C(c1cccc(Cl)c1)C(C#N)=C(N)O2 (centres undefined),.,-6,-12,?,-60*
COc1ccc(COC(=O)c2sc3nc4n(c(=O)c3c2C)CCC4)cc1,9.3µM*,.,.,?,-5
SMILES,Pf growth 48h,Cycloheximide cs,Shiga inhibitor,Pf growth 96h,HCMV antiviral
O=C(c1cccs1)N1N=C(c2ccc(O)cc2)CC1c1ccccc1 (centres undefined),?,-4,-4,?,-21
CC1(C)Oc2ccc3ccc(=O)oc3c2/C(=C/NNC(N)=S)C1=O,0.83µM*,-2,-10,24%,14
COc1ccc(C(=O)c2cnc(C(C)C)n2C)cc1,21%,16*,82*,.,-6
Clc1cccc(N2CCN(c3nc4ccccc4n4nnnc34)CC2)c1,.,.,.,.,7
O=[N+]([O-])c1ccccc1CNCCc1c[nH]c2ccccc12,2.9µM*,-1,-2,-29%,126
COCCn1nnnc1C(c1cc2cc(C)cc(C)c2[nH]c1=O)N1CCN(c2ccccc2F)CC1 (centres undefined),12µM*,-2,1,?,.
Cc1ccc(C(C(=O)NCc2ccco2)N(C(=O)CNC(=O)c2cccs2)c2c(C)cc(C)cc2C)cc1 (centres undefined),?,29*,35,1%,-78*
Cc1cc(-c2ccccc2)nc(N/N=C/c2ccccc2F)n1,19%,51*,52*,-22%,-8
CCOCCCNC(=O)C1CCN(S(=O)(=O)c2cc(Br)cc3c2N(C(=O)CC)CC3)CC1,?,-7,-11,?,44
COC(=O)c1cc(NC(=O)[C@H](CCS(C)(=O)=O)N2Cc3ccccc3C2=O)cc(C(=O)OC)c1,.,.,.,.,10
CC(CCc1ccccc1)NC(=O)N1CCOCC1 (centres undefined),-6%,-2,-3,10µM*,-30
CC(C)(C)NC(=O)C(c1ccsc1)N(CCc1ccccc1)C(=O)Cn1nnc2ccccc21 (centres undefined),?,-1,3,?,-22
COc1cc2c(cc1OC)CN(C(=O)C1CCCN1S(=O)(=O)c1ccc(C)cc1)CC2 (centres undefined),-9%,-2,-1,-28%,20
O=C1C2C3c4ccccc4C(c4ccccc43)C2C(=O)N1c1ccncc1 (centres undefined),-16%,8,-3,?,-64*
NC(=O)C1CCN(C(=O)Cn2c(-c3cccs3)cc3ccccc32)CC1,.,.,.,.,31
CC(=O)c1ccc(NC(=O)c2cc(C)nc3ccccc23)cc1,22%,28*,28,?,58
COc1ccc(-c2coc3cc(O)cc(O)c3c2=O)cc1,111%,50*,93*,79%,6
Cc1cc2nc(C)c(Cc3ccccc3)c(=O)n2[nH]1,?,-1,14,4%,87
C[C@@H]1CN([C@@H](C)CO)C(=O)CCCn2nncc2CO[C@H]1CN(C)CC1CCCCC1,.,.,.,.,-18
Cc1cc(C)n(-c2nc(NC(C)(C)C)nc(NC(C)(C)C)n2)n1,?,-4,-10,16%,?
CCN(CC)CCn1c2c(c(SCC(=O)Nc3ccc(C)c(F)c3)nc1=O)CCCC2,7.4µM*,.,.,?,-9
CCOc1ccc2[nH]c3c(NCCCOC)ncnc3c2c1,.,35*,48*,?,36
O=C1CSC(c2ccc(F)cc2)N1c1c(F)cccc1F (centres undefined),-3%,21*,22,2%,-36
COc1ccc2[nH]cc(CCNC(=O)Nc3cccc(F)c3)c2c1,.,.,.,.,-32
O=C1Nc2ccccc2/C1=N\N=C\C1=C(N2CCOCC2)C(=C\c2ccccc2)/CC1,?,-2,-7,2.9µM*,-19
O=C(Nc1ccnn1C1CCN(CC(O)CO)CC1)C1CCCC1 (centres undefined),0%,-2,-15,-3%,-9
COc1ccc(NS(=O)(=O)c2cccc(C(=O)NCC(c3ccco3)N3CCCC3)c2)cc1 (centres undefined),?,.,.,15µM*,-2
Nc1nnc(CC(=O)N/N=C/c2ccccc2OCc2ccccc2F)s1,-9%,-2,-2,-7%,-28
Cc1cccc(OCC(=O)OCC(=O)N2CCCc3ccccc32)c1C,?,.,.,-2%,-1
